Results published in PubChem BioAssay (NCATS).
Results filed as inconclusive are left out. A call without a number means that no potency is given here. Active and inactive are the calls of the source. The call rests on the fitted dose curve; in most records, active means well fitted curve in the direction sought with a large enough effect; inconclusive means small, poorly fitted or top-dose-only effect, or another doubt; inactive means no such curve, though single readings can be large; an effect the other way counts as inactive or inconclusive.

Tests used:
[1] = qHTS to identify inhibitors of the type 1 interferon - major histocompatibility complex class I in skeletal muscle: primary screen against the NCATS LOPAC collection (AID 1347405);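 further: human myoblasts with HiBiT tag on endogenous HLA-B stimulated by IFN-beta; lytic HiBiT luminescence reporting HLA-B protein level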; further: potency means the concentration at half of the fitted maximal effect
Outline: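 HLA-B HiBiT myoblasts, IFN-b 4 ng/ml, dexamethasone-free medium; compounds 7-pt 1:4.3 titration, top 46 uM final; 24 h at 37 C; Nano-Glo HiBiT lytic reagent, 10 min RT, luminescence.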

[2] = qHTS for inhibitors of adenylyl cyclases using a fission yeast platform: a pilot screen against the NCATS LOPAC library (AID 1347410)
Outline: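 Growth medium went into the plates first, then compounds were pinned (final up to 57 µM), then CHP2027 yeast were added. Plates were incubated overnight (18 h) at 30C in the dark, and GFP was measured by laser scanning cytometry.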

[3] = Primary qHTS for small molecule stabilizers of the endoplasmic reticulum resident proteome: Secreted ER Calcium Modulated Protein (SERCaMP) assay (AID 1508630)
Outline: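 The SH-SY5Y reporter protocol was run at 3 concentrations up to 38.3 uM (primary) or 11 concentrations (follow-up): 16 h compound, 100 nM thapsigargin for 4 h, then extracellular luciferase luminescence.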

[4] = Validation qHTS assay for inhibitors of Activation Induced Cytidine Deaminase (AID): UDG Counterscreen signal (AID 1347427)
Outline: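 Fluorescence at 560 nm excitation, 665 nm emission reports UDG signal after 250 mM NaOH (2x) addition and 30 min. Enzymes (AID 1 uM, UDG 2 U/mL, at 4/3x) preincubated 10 min with compound, then 4 h with 4x 250 nM DJC20/DJC23 substrate at room temperature.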

[5] = molecular target: Calcium and integrin-binding protein 1 (Homo sapiens) (UniProt Q99828); assay: Validation qHTS for Identification of Calcium Integrin Binding protein 1 (CIB1) Competitor (AID 1508618)
Outline: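 Displacement of FITC-alphaIIb peptide (100 nM) from CIB1-GST (1 uM) is monitored by polarization in quantitative HTS format; buffer carries 5 mM CaCl2 and 125 mM NaCl at pH 7.4, incubations are at room temperature.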

[6] = molecular target: Single-stranded DNA cytosine deaminase (Homo sapiens) (UniProt Q9GZX7); assay: Validation qHTS assay for inhibitors of Activation Induced Cytidine Deaminase (AID): AID signal (AID 1347429)
Outline: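 AID+UDG coupled FRET deamination; cpds up to 114 uM final; DJC20/DJC23 substrate, 4 hr RT; NaOH stop, 30 min RT; read Ex 540/Em 590.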

Chain of Calcium and integrin-binding protein 1 (Homo sapiens) (Q99828 whole entry, looked up): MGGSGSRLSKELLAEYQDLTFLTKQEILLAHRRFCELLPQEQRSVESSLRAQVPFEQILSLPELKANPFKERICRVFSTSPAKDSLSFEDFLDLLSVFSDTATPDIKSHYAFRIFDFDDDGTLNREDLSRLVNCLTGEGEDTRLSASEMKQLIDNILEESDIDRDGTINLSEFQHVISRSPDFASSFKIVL
Chain of Single-stranded DNA cytosine deaminase (Homo sapiens) (Q9GZX7 whole entry, looked up): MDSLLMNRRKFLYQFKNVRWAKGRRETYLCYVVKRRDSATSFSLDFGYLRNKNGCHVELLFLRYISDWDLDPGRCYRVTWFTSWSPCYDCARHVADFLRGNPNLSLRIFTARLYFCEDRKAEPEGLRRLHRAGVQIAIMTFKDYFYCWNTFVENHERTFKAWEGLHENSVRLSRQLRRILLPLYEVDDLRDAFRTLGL

| Compound | Potency [1] | outcome [2] | Potency [3] | Potency [4] | outcome [5] | Potency [6] |
| --- | --- | --- | --- | --- | --- | --- |
| O=C1NC(=O)c2c1c(-c1ccccc1)cc1[nH]c3ccc(O)cc3c21 | 14.1 µM (active) | inactive | inactive | – | – | – |
| CC(C)(C)c1ccc(S(=O)(=O)/C=C/C#N)cc1 | 7.08 µM (active) | – | inactive | inactive | inactive | – |
| Cn1c(=O)c(-c2c(Cl)cccc2Cl)cc2cnc(Nc3ccc(N4CCOCC4)cc3)nc21 | 0.631 µM (active) | inactive | – | – | inactive | – |
| CC(=O)/C=C1\C(=O)N(C)c2ccccc21 | 22.4 µM (active) | – | inactive | inactive | inactive | inactive |
| N[C@H](CCCP(=O)(O)O)C(=O)O | inactive | inactive | inactive | – | inactive | – |
